# PubChem BioAssay AID1069 (NMMLSC, 2008)
# The source made the active and inactive calls.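 Rule for the calls: active = high combined rank on largest and smallest cell-count-weighted shift across three tests, rank score above 45, floors 50 and 25 (some results past the limit were not filed as active); inactive = the rest.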
# Experiment: activators of LNCaP cell differentiation, retest, confirmation, side scatter shift, flow cytometry (AID 1069);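 note: LNCaP human prostate cancer cells in low-serum medium with charcoal-stripped FBS; percent of cells with raised granularity gated so DMSO controls show 10%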
# Conditions: 4 d, stronger effect = higher value
Compound,side scatter shift (at 100 µM),"side scatter shift (side scatter shift, at 10 µM)"
O=C(Cc1ccc(-n2cccc2)cc1)NCc1cccs1,28.8% (inactive),13.2%
CCOC(=O)N1CCC(NC(=O)c2cc3c(-c4ccccc4F)nn(C)c3s2)CC1,3.3% (inactive),3.9%
CN(CC(=O)Nc1ccc2c(c1)OCCO2)S(=O)(=O)c1cccc2cccnc12,16.8% (inactive),3.95%
COc1ccccc1N1CCN(C(=O)CCn2c(=O)[nH]c3ccsc3c2=O)CC1,19.4% (inactive),1.7%
COc1ccc(N2CCN(CCCNC(=O)CC3Oc4ccc(C)cc4NC3=O)CC2)cc1 (stereo unspecified),50% (active),9.05%
O=C(COc1ccc(S(=O)(=O)N2CCCC2)cc1Cl)NC1CC1,3.1% (inactive),1.25%
N#CC(C(=O)c1ccco1)c1ccccn1 (stereo unspecified),2.5% (inactive),10.3%
Cc1oc(-c2ccc(Cl)cc2)nc1CN1CCC(C(=O)NCc2ccco2)CC1,37.1% (inactive),9.6%
COc1ccc(Cc2n[nH]c(=O)c3ccccc23)cc1OC,5.3% (inactive),5.7%
CCOC(=O)c1c(C)[nH]c(C(=O)COC(=O)C2CC2C)c1C (stereo unspecified),24.3% (active),44.6%
COc1ccc(S(=O)(=O)CCC(=O)O)cc1,16.3% (inactive),7.3%
CN(CC(O)COc1ccc(OCC(O)CN(C)C2CCCCC2)cc1)C1CCCCC1 (stereo unspecified),49.4% (active),8.9%
CC(=O)c1cccc(NC2c3ccccc3C(=O)N2Cc2ccc3c(c2)OCO3)c1 (stereo unspecified),24% (inactive),4.25%
Cc1ccc2c(c1)NC(=O)C(CC(=O)NCCCN1CCN(c3cc(C)ccc3C)CC1)O2 (stereo unspecified),30.1% (inactive),2.95%
O=C(Nc1nc(-c2ccccc2)cs1)C1CCCCN1S(=O)(=O)c1ccccc1 (stereo unspecified),0.4% (inactive),4.75%
O=C(CCn1c(=O)oc2ccccc21)NCCCN1CCN(c2ccc(F)cc2)CC1,25.4% (inactive),4.25%
Cc1ccc(Oc2ccc(S(=O)(=O)N3CCOCC3)cc2C(N)=O)c(-n2nc3ccccc3n2)c1,20% (inactive),21.3%
CN(C)c1ccc(-c2nn3c(-c4ccc(Cl)cc4Cl)nnc3s2)cc1,50% (inactive),4.15%
CC1(C)CC(=O)c2cc(OCC(=O)NCCCN3CCN(c4ccccc4F)CC3)ccc2O1,27.3% (inactive),6.5%

Compound,side scatter shift (at 100 µM),"side scatter shift (side scatter shift, at 10 µM)"
CCSc1nnc(Cn2c(=O)sc3ccccc32)n1-c1ccccc1C,20.5% (inactive),9.7%
Cc1cc(N2CCN(C)CC2)nc2ccc(NC(=O)c3ccc(Br)o3)cc12,0% (active),56.4%
CCOC(=O)C1=C(O)CCn2c1nc1ccccc12,18% (inactive),3.3%
O=C(CSc1c[nH]c2ccccc12)N1CCOCC1,11.4% (inactive),4.25%
Cc1cc(=O)c2ccccc2[nH]1,11.2% (inactive),2.3%
Cc1cccc(-c2nc(CN3CCCC(C(=O)NC4CCCCC4)C3)c(C)o2)c1 (stereo unspecified),21.4% (inactive),7.35%
Cc1oc(-c2ccccc2F)nc1CN1CCC(C(=O)NC2CCCCCCC2)CC1,16.7% (inactive),9.45%
CCOC(=O)N1CCN(C(=O)CN(c2cccc(C(F)(F)F)c2)S(=O)(=O)c2ccccc2)CC1,11.7% (inactive),5.4%
COc1ccc(-c2coc3c(CN4CCCCC4)c(O)c(CN4CCCCC4)c(O)c3c2=O)cc1,28.6% (inactive),3.3%
O=S1(=O)C=C(Sc2nc3ccccc3s2)c2ccccc21,7.7% (inactive),17.9%
Cc1ccc2c(c1)c1c(n2CC(O)CNC(CO)(CO)CO)CCCC1 (stereo unspecified),34.3% (inactive),12.4%
O=C(NCC(c1cccnc1)N1CCOCC1)c1cccc(Cl)c1 (stereo unspecified),11.4% (inactive),13.9%
O=C(CCNC(=O)Cn1ccc2ccccc2c1=O)NCCCN1CCN(c2ccccc2F)CC1,35.7% (inactive),6.15%
COc1ccc(N2CCN(CCCNC(=O)C3(S(=O)(=O)c4ccc(Cl)cc4)CC3)CC2)cc1,26.9% (inactive),2.45%
Cc1cccc(-c2nc(CN3CCCC(C(=O)NC4CCCC4)C3)c(C)o2)c1 (stereo unspecified),13.8% (inactive),8.5%
CCc1ccc(CNC(=O)CN2C(=O)COc3ccccc32)cc1,9% (inactive),5.7%
COC(=O)c1[nH]c2c(c1C)C(=O)CCC2,7.2% (inactive),3.6%
CCCCOC(=O)CSc1nc2c(cc1C#N)C(=O)CC(C)(C)C2,16.3% (inactive),5.85%
CCC(C)NC(=O)c1cn(C)c(=O)c2cc(OC)c(OC)cc12 (stereo unspecified),25.6% (inactive),5.2%
